# Assay results as given in PubChem BioAssay (NCATS).
# Records with an inconclusive call do not appear. Unmarked numbers belong to inactive results. Activity calls are given as the source filed them. Calls follow the shape of the dose curve; as a rule, active = well fitted inhibition curve with a large enough effect; inconclusive = small, poorly fitted or top-dose-only effect; inactive = flat fitted curve, though single readings scatter.
# Assay: P-glycoprotein substrates identified in KB-8-5-11 adenocarcinoma cell line, qHTS therapeutic library screen (AID 1346987); also: nearly all actives have a fitted effect of over 65% in size
# Conditions: KB-8-5-11 (P-gp overexpressing) viability, CellTiter-Glo, 72 h; series mostly up to 44.5 µM; activity change, negative = cytotoxicity: at the top concentration
# In short: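 P-gp-mediated resistance screen: KB-8-5-11 cells treated 72 h with compounds in dose-response. CellTiter-Glo viability.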
# % is scaled to controls: 0 for no effect and ±100 for the full control effect; potency is read from the fitted curve at half-maximal effect.
Structure (SMILES),"activity change, negative = cytotoxicity",Potency
CCCOc1cc(N)ccc1C(=O)OCCN(CC)CC,-16.7% [at 17.3 µM],
NC(Cc1ccccc1)C(=O)O (centres undefined),7.44%,
CO/N=C(\C(=O)N[C@@H]1C(=O)N2C(C(=O)[O-])=C(C[n+]3ccc(N)n3CCO)CS[C@H]12)c1csc(N)n1,-2.03%,
COc1ccc(/C=C/C(=O)OCCC(C)C)cc1,-0.23%,
NC(=S)NS(=O)(=O)c1ccc(N)cc1,11.2%,
C[C@@H]1NC(=O)[C@@H](N)CNC(=O)[C@H](C2CCNC(N)=N2)NC(=O)/C(=C/NC(N)=O)NC(=O)[C@H](CNC(=O)C[C@@H](N)CCCN)NC1=O (some centres undefined),,inactive
CC(C)=CCC/C(C)=C/C=C/C(C)=C/C=C/C(C)=C/C=C/C=C(C)/C=C/C=C(C)/C=C/C=C(\C)CCC=C(C)C,-10.2%,
O=C(O[C@H]1CN2CCC1CC2)N1CCc2ccccc2[C@@H]1c1ccccc1,-18.3%,
Cc1cc(O)c2c(c1)O[C@@]1(C)CC[C@H]3C(C)(C)CCCC34CO[C@@H]2[C@H]41 (some centres undefined),-21.7%,
O=C(NNCS(=O)(=O)O)c1ccncc1,-1.75%,
FC(F)OC(Cl)C(F)(F)F (centres undefined),-1.52%,
CCN1C(=O)NC(c2ccccc2)C1=O (centres undefined),-1.31% [at 17.3 µM],
O=S(=O)(O)CCCS(=O)(=O)O,3.04%,
OC[C@@H](O)C(O)[C@H](O)CO,1.11%,
CN1CCCC(CN2c3ccccc3Sc3ccccc32)C1 (centres undefined),-24.7%,
CN1c2c(nc(N)[nH]c2=O)NCC1CNc1ccc(C(=O)NC(CCC(=O)O)C(=O)O)cc1 (centres undefined),-4.28%,
ClC(Cl)Cl,-0.568%,
COc1ccc(/C=N/NC(=O)c2ccncc2)c(C(=O)O)c1OC,0.157%,
CO/N=C(\C(=O)N[C@@H]1C(=O)N2C(C(=O)O)=C(C[N+]3(C)CCCC3)CS[C@H]12)c1csc(N)n1,-22.2%,
CCC[C@@H]1C[C@@H](C(=O)N[C@@H]([C@H]2O[C@H](SC)[C@H](O)[C@@H](O)[C@H]2O)[C@H](C)Cl)N(C)C1,1.83%,

Structure (SMILES),"activity change, negative = cytotoxicity",Potency
Cc1ccc(C(C)(C)c2ccc(C)cc2)cc1,-2.66%,
C=C(C)C1CC=C(C)CC1 (centres undefined),-3.92%,
CC(C)c1nc(N(C)S(C)(=O)=O)nc(-c2ccc(F)cc2)c1/C=C/C(O)CC(O)CC(=O)O (centres undefined),10.7%,
COC(=O)C(CN)c1c[nH]c2ccc(OC)cc12 (centres undefined),-5.15%,
CN[C@H](CC(C)C)C(=O)N[C@H]1C(=O)N[C@@H](CC(N)=O)C(=O)N[C@H]2C(=O)N[C@H]3C(=O)N[C@H](C(=O)N[C@@H](C(=O)O)c4cc(O)cc(O)c4-c4cc3ccc4O)[C@H](O)c3ccc(c(Cl)c3)Oc3cc2cc(c3O[C@@H]2O[C@H](CO)[C@@H](O)[C@H](O)[C@H]2O[C@H]2C[C@](C)(N)C(O)[C@H](C)O2)Oc2ccc(cc2Cl)[C@H]1O (some centres undefined),,inactive
CN1C(=O)OC(C)(C)C1=O,5.75% [at 17.3 µM],
C[C@@H]1O[C@@H](OC[C@H]2O[C@@H](Oc3c(-c4ccc(OCCO)c(OCCO)c4)oc4cc(OCCO)cc(O)c4c3=O)[C@H](O)[C@@H](O)[C@@H]2O)[C@H](O)[C@H](O)[C@H]1O,1.82%,
CN1CCC(OC(=O)C(Oc2ccc(Cl)cc2)Oc2ccc(Cl)cc2)CC1,2.51%,
CC1(C)C(\C=C/C=C\C=C/C=C2/N(CCCCS(=O)(=O)O)c3ccc4ccccc4c3C2(C)C)=[N+](CCCCS(=O)(=O)[O-])c2ccc3ccccc3c21,-3.93%,
O=C(Nc1ccc(O)cc1)c1ccccc1O,-17.8%,
CCC(=O)c1ccc2c(c1)N(CCCN1CCN(CCO)CC1)c1ccccc1S2,-27.6%,
O=C(OC[C@H]1O[C@@H](OC(=O)c2cc(O)c(O)c(OC(=O)c3cc(O)c(O)c(O)c3)c2)[C@H](OC(=O)c2cc(O)c(O)c(OC(=O)c3cc(O)c(O)c(O)c3)c2)[C@@H](OC(=O)c2cc(O)c(O)c(OC(=O)c3cc(O)c(O)c(O)c3)c2)[C@@H]1OC(=O)c1cc(O)c(O)c(OC(=O)c2cc(O)c(O)c(O)c2)c1)c1cc(O)c(O)c(OC(=O)c2cc(O)c(O)c(O)c2)c1,,23.1 µM (active)
COc1ccc(C(=O)CCC(=O)O)c2ccccc12,2.42%,
CC(C)[C@@H]1CC[C@@H](C)C[C@H]1O,10.9%,
COc1cc(NCCCC(C)N)c2ncccc2c1 (centres undefined),-16.3%,
O=C(O)c1cc(N=Nc2ccc(O)c(C(=O)O)c2)ccc1O,1.33%,
Cc1cccc(C)c1Nc1ncccc1C(=O)O,12.2%,
CCC(Oc1ccccc1)C(=O)N[C@@H]1C(=O)N2[C@@H]1SC(C)(C)[C@@H]2C(=O)O (some centres undefined),4.83%,
c1ccc(-n2cnnn2)cc1,-14.4%,
